Experimental data published in PubChem BioAssay.

Tested on: F380Y/beta2Delta
Assay: modulators of BK channel variants, profiling panel, selectivity assay, cell-based, U2OS BacMam, thallium flux, beta subunits (AID 1259406);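 note: initial slope of Thallos dye fluorescence rise after thallium is added; log ratio against the mean of 0.3% DMSO vehicle wells on the same plate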
Conditions: at 30 µM;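 active = thallium flux through the channel raised or lowered by more than 3 SD from vehicle-only wells, actives on both sides; inactive = the rest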

Log fold change Tl+ flux, inactive:
N#Cc1ccc(NCCc2ccccn2)c([N+](=O)[O-])c1 -0.0123
Cc1cc(CNCC(O)C(F)(F)F)no1 (configuration not stated) -0.0229
CSC(NCc1cccnc1)=C(C#N)S(=O)(=O)c1ccc(Cl)cc1 0.0758
Cc1c(C(=O)Nc2ccc(N3CCOCC3)c(Cl)c2)cnn1-c1ccc(F)cc1 -0.0427
Cc1nc(C)c(C(=O)O)c(-c2ccsc2)c1C(=O)O -0.0103
CCCCCCCCCCCC(=O)N1CC(=O)NC(=O)C1 -0.0133
Cc1cccc(N=Cc2cc(Cl)cc(Cl)c2O)c1C 0.0737
Cc1ccc(I)cc1[N+](=O)[O-] 0.0224
Cc1ccccc1C=C1N=C(c2ccccc2)OC1=O 0.0497
O=C(NNc1c(Cl)cccc1Cl)c1csc(Cc2c(Cl)cccc2Cl)n1 0.0346
CCSc1n[nH]c(=S)s1 0.00494
COc1cc(C(F)(F)F)nc2ccc(C#CCOC(=O)Nc3cccc(Cl)c3)cc12 -0.0312
CC12CCC(c3c1nn(-c1ccccc1)c3C(F)(F)F)C2(C)C (configuration not stated) 0.00374
COC(=O)C1=C(C)NC(C)=C(C(=O)OC)C1c1ccccc1 -0.0123
O=C(C(=NN=Cc1ccc2c(c1)OCO2)c1ccccc1)c1ccccc1 -0.0268
COc1ccc(Cl)cc1N1C(=O)C=C(c2ccccc2)C1=O -0.00673
O=c1[nH]nc(N2CCSCC2)[nH]1 -0.0177
